# Data from PubChem BioAssay (NCATS).
# Records with an inconclusive call do not appear. Where a call stands in place of a potency, no number is given. The source made the active and inactive calls. Calls follow the shape of the dose curve; as a rule, active = well fitted cell-killing curve with a large enough effect; inconclusive = small, poorly fitted or top-dose-only effect, or effect the other way; inactive = no such curve, though single readings can be large or run the other way.
# Assay: Quantitative High-Throughput drug screen in 47 multiple myeloma cell lines against the NCATS MIPE library collection: EJM_DSMZ cell viability assay (AID 1918926; also: nearly all actives have a fitted effect of over 30% in size)
# Settings: EJM myeloma cell viability, CellTiter-Glo ATP, 48 h; series mostly up to 45.8 µM
# Excerpt: PI: Beverly A. Mock Ph.D.
# Laboratory of Cancer Biology and Genetics,
# Center for Cancer Research, National Cancer Institute,
# National Institute of Health, Bethesda, Maryland
# Drug resistance and disease progression are common in multiple myeloma (MM) patients, underscoring the need for new therapeutic combinations. […] We hypothesized that effective combinations would reduce MYC expression and enhance p16 activity. […] These preclinical data identify potentially useful drug combinations for evaluation in drug-resistant MM and reveal potential mechanisms of combined drug sensitivity.
# Described herein is the primary MIPE qHTS used to cherrypick compounds. Validated compounds were then further tested for potential synergistic activiy.
# [1] Peat TJ, Gaikwad SM, Dubois W, Gyabaah-Kessie N, Zhang S, Gorjifard S, Phyo Z, Andres M, Hughitt VK, Simpson RM, Miller MA, Girvin AT, Taylor A, Williams D, D'Antonio N, Zhang Y, Rajagopalan A, Flietner E, Wilson K, Zhang X, Shinn P, Klumpp-Thomas C, McKnight C, Itkin Z, Chen L, Kazandijian D, Zhang J, Michalowski AM, Simmons JK, Keats J, Thomas CJ, Mock BA. Drug combinations identified by high-throughput screening promote cell cycle transition and upregulate Smad pathways in myeloma. Cancer Lett. 2023 Aug 1;568:216284. doi: 10.1016/j.canlet.2023.216284. Epub 2023 Jun 24. PMID: 37356470; PMCID: PMC10408729.
# SEQUENCE No. (e.g., 1, 2, 3, etc.); […] (e.g., Cells, Incubation, Reagent, etc.); VALUE and DESCRIPTION.
# 1; Cells; 5 uL; white, solid bottom 1536-well Greiner assay plate.
# 2; Compounds; 23 nL; Kalypsis pin tool (Wako USA) equipped with a 1536-well pin head to transfer to the assay plates.
# 3; Incubation; 48 hours; 37C incubation.
# 4; Reagent;5uL; CellTiter Glo (Promega).
# 5; Detector; 425V; Luminescence; Viewlux PerkinElmer.
# NOTES (numbers refer to Sequence numbers above)
# 1. The cell-based screening methods employed in this study were like those previously published. Briefly, the corresponding myeloma cell lines were screened in 1,536-well plates with 500 cells, 5-uL per well for inhibition of cell viability (assessed by measuring ATP levels with CellTiterGlo).
# 2. NCATS MIPE 4.0 library of approved and investigational drugs were added using the Kalypsis pin tool. Wells treated with DMSO only for 100% viability and media only wells for 0% viability were used as controls.
# 3. The assay plates were covered and incubated for 48 hours in a 37C, 5% CO2 incubator with controlled humidity.
# 4. After 48 hours, CellTilter-GloTM luminescent substrate mix (Promega) reagent was added to the assay plate and plates we incubated for 5 min at room temperature.
# 5. Signal was measured as median relative luminescence units on a ViewLux (PerkinElmer) multiplate reader.
# [1] Heske CM, Davis MI, Baumgart JT, Wilson K, Gormally MV, Chen L, Zhang X, Ceribelli M, Duveau DY, Guha R, Ferrer M, Arnaldez FI, Ji J, Tran HL, Zhang Y, Mendoza A, Helman LJ, Thomas CJ. Matrix Screen Identifies Synergistic Combination of PARP Inhibitors and Nicotinamide Phosphoribosyltransferase (NAMPT) Inhibitors in Ewing Sarcoma. Clin Cancer Res. 2017 Dec 1;23(23):7301-7311. doi: 10.1158/1078-0432.CCR-17-1121. Epub 2017 Sep 12. PMID: 28899971; PMCID: PMC6636827.
# Potency is read from the fitted curve at half-maximal effect.
row,Structure (SMILES),Potency
1,C[C@@H]1[C@H](O)[C@@H](C)C=CC=CC=CC=CC=CC=CC=C[C@H](O[C@@H]2O[C@H](C)[C@H](O)[C@H](N)[C@@H]2O)C[C@@H]2O[C@](O)(C[C@@H](O)C[C@@H](O)[C@H](O)CC[C@@H](O)C[C@@H](O)CC(=O)O[C@H]1C)C[C@H](O)[C@@H]2C(=O)O,inactive
2,CC(C)c1onc(-c2c(Cl)cccc2Cl)c1COc1ccc(C=Cc2cccc(C(=O)O)c2)c(Cl)c1,inactive
3,COc1ccc(C=CC(=O)Nc2ccccc2C(=O)O)cc1OC,inactive
4,O=C1NC(=O)C(c2cnc3ccccn23)=C1c1cn2c3c(cccc13)CN(C(=O)N1CCOCC1)CC2,0.187 µM (active)
5,C[C@@H]1CC=CC=CC=CC=C[C@@H](O[C@@H]2O[C@H](C)[C@@H](O)[C@H](N)[C@H]2O)C[C@@H]2O[C@](O)(C[C@@H](O)C[C@@H]3O[C@@H]3C=CC(=O)O1)C[C@H](O)[C@@H]2C(=O)O,inactive
6,NC(=O)c1noc([C@H](CCCC2CCCCC2)CC(=O)NO)n1,14.8 µM (active)
7,COc1ccc(-c2oc3c(CC=C(C)C)c(O)cc(O)c3c(=O)c2O)cc1,18.7 µM (active)
8,Cc1ccc(C2=Nc3ccc(Cl)cc3OC2)cc1,inactive
9,CC[C@H](C)n1cc(C)c2c(C(=O)NCc3c(C)cc(C)[nH]c3=O)cc(-c3ccc(N4CCNCC4)nc3)cc21,20.9 µM (active)
10,OCCn1cc(-c2ccc3c(c2)CCC3=NO)c(-c2ccncc2)n1,inactive
11,CCNC(=O)[C@H]1O[C@@H](n2cnc3c(N)nc(NCCc4ccc(CCC(=O)O)cc4)nc32)[C@H](O)[C@H]1O,0.0332 µM (active)
12,CCC(=C(c1ccc(O)cc1)c1ccc(OCCNC)cc1)c1ccccc1,23.5 µM (active)
13,COc1c(C)c2c(c(O)c1CC=C(C)CCC(=O)OCCN1CCOCC1)C(=O)OC2,inactive
14,CC=C1C2C=C(C)CC1(N)c1ccc(=O)[nH]c1C2 (stereo not given),inactive
15,CN(C)S(=O)(=O)c1ccc2c(c1)C(=Cc1cc3c([nH]1)CCCC3)C(=O)N2,4.69 µM (active)
16,COc1cc2ncn(-c3cc(OCc4ccccc4S(C)(=O)=O)c(C#N)s3)c2cc1OC,3.72 µM (active)
17,Nc1ccc(-c2ccc3ncc4ccc(=O)n(-c5cccc(C(F)(F)F)c5)c4c3c2)cn1,0.0187 µM (active)
18,Fc1ccc(CNc2ncnc3ccc(F)cc23)cc1,6.62 µM (active)
19,O=C(c1ccc(C(=O)N2CCC(N3CCCC3)CC2)c(Nc2ccccc2)c1)N1CCC(N2CCCC2)CC1,14.8 µM (active)
20,Nc1ccn([C@@H]2O[C@H](CO)[C@@H](O)[C@H]2O)c(=O)n1,inactive

row,Structure (SMILES),Potency
1,COc1cc2c(cc1OC)[C@@H]1Cc3ccc(OC)c(OC)c3CN1CC2,10.5 µM (active)
2,c1ccc(CNc2nc(N3CCOc4ccccc43)nc3c2CCCC3)cc1,inactive
3,CC(=O)O[C@]1(C(C)=O)CC[C@H]2[C@@H]3C=C(Cl)C4=CC(=O)[C@@H]5C[C@H]5[C@]4(C)[C@@H]3CC[C@@]21C,11.8 µM (active)
4,O=C1CN2Cc3c(ccc(Cl)c3Cl)N=C2N1,inactive
5,CCC[C@@H](NC(=O)[C@@H]1[C@H]2CCC[C@@H]2CN1C(=O)[C@@H](NC(=O)[C@@H](NC(=O)c1cnccn1)C1CCCCC1)C(C)(C)C)C(=O)C(=O)NC1CC1,inactive
6,COc1cc2ncnc(Nc3cc(Br)c(O)c(Br)c3)c2cc1OC,0.003 µM (active)
7,O=C(NC[C@H](O)CO)c1ccncc1Nc1ccc(I)cc1F,18.7 µM (active)
8,C[C@]12CCC3=C4CCC(=O)C=C4CC[C@@H]3[C@H]1CC[C@@]2(O)CC#N,inactive
9,CCOC(=O)[C@H]1O[C@H]1C(=O)N[C@@H](CC(C)C)C(=O)NCCC(C)C,inactive
10,CCN(CCO)CCCOc1ccc2c(Nc3cc(CC(=O)Nc4cccc(F)c4)[nH]n3)ncnc2c1,inactive
11,Cc1nc(NC(=O)N2CCC[C@@H]2C(N)=O)sc1-c1csc(C(C)(C)C)n1,8.33 µM (active)
12,CC[C@H](C)C(=O)O[C@H]1C[C@H](O)C=C2C=C[C@H](C)[C@H](CC[C@@H](O)C[C@@H](O)CC(=O)O)[C@H]21,inactive
13,O=C(c1ccc(C=Cc2n[nH]c3ccccc23)cc1)N1CCNCC1,20.9 µM (active)
14,C=C1[C@H](n2cnc3c(=O)[nH]c(N)nc32)C[C@H](O)[C@H]1CO,inactive
15,O=C(O)C1=NC(C(=O)O)CC(C=CN2c3cc(O)c(OC4OC(CO)C(O)C(O)C4O)cc3CC2C(=O)O)=C1 (stereo not given),inactive
16,Cc1cccc(-c2[nH]c(C(C)(C)C)nc2-c2ccc3c(c2)OCO3)n1,11.8 µM (active)
17,C[C@]12C=CC(=O)C=C1CC[C@@H]1[C@@H]2[C@@H](O)C[C@@]2(C)[C@@H]1CC[C@]2(O)C(=O)CO,inactive
18,C[C@@]1(c2cc(-c3cncnc3)c(F)cc2F)CCSC(N)=N1,inactive
19,Cc1ccc(NC(=O)Nc2cc(C(F)(F)F)ccc2F)cc1Nc1ccc2c(c1)NC(=O)C2=Cc1ccc[nH]1,26.4 µM (active)
20,NS(=O)(=O)c1cc(Cl)c(Cl)c(S(N)(=O)=O)c1,inactive
